{"source": "paper PMC5540273", "about": "(PLoS ONE, 2017);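 further: KINOMEscan kinase panel screen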"}
{"tested_on": "RIOK2", "settings": "concentration: 1 μM,replicates: in singlicate; n = 1", "units": {"%Inh": "%"}}
{"molecule": "Cc1ccn2nc(-c3ccc(F)cc3)c(-c3ccncc3)c2c1.Cl", "note": "[GW457859]", "%Inh": 0}
{"molecule": "C[C@@H]1CNc2c(sc3ccc4nc(-c5ccncc5)ccc4c23)C(=O)N1", "%Inh": 0}
{"molecule": "Nc1nccc(-c2ccc3c(N)n[nH]c3c2)n1", "note": "[GSK1034945]", "%Inh": 52}
{"molecule": "COC(=O)c1cccc(NC(=O)NC2CCN(c3ccnc(NCc4ccc(F)cc4)n3)CC2)c1", "note": "[GSK1379860]", "%Inh": 0}
{"molecule": "CC(=O)Nc1nc2cnc(Nc3cc(NC(=O)c4cccc(CC(C)(C)C#N)c4)ccc3C)nc2s1", "%Inh": 22}
{"molecule": "O=C1NCCc2[nH]c(-c3ccncc3)cc21", "%Inh": 20}
{"molecule": "COc1cccc(CNC(=O)NC2CCN(c3ccnc(Nc4cc(OC)c(OC)c(OC)c4)n3)C2)c1", "note": "(stereo not drawn) [GSK1379765]", "%Inh": 0}
{"molecule": "NC(=O)Nc1sc(-c2ccc(F)cc2)cc1C(N)=O", "note": "[GW789449]", "%Inh": 37}
{"molecule": "CS(=O)(=O)c1cccc(CNc2nc(Nc3ccc4c(c3)[C@@H]3C[C@@H]4CNC3=O)ncc2C(F)(F)F)c1", "%Inh": 0}
{"molecule": "O=c1[nH]cc(-c2ccc(O)cc2)c2sc(-c3ccncc3)cc12", "note": "[GSK1033723]", "%Inh": 14}
{"molecule": "CC(C(=O)NC1CCN(c2ccnc(Nc3ccc(F)cc3)n2)C1)c1ccc(Cl)cc1", "note": "(stereo not drawn) [GSK1379713]", "%Inh": 0}
{"tested_on": "RIOK3", "settings": "concentration: 1 μM,replicates: in singlicate; n = 1", "units": {"%Inh": "%"}}
{"molecule": "CC(C)c1nc(-c2cccc(NS(=O)(=O)c3ccccc3)c2)c(-c2ccnc(Nc3ccc4c(c3)CN(C)CC4)n2)s1", "note": "[GSK1649598]", "%Inh": 24}
{"molecule": "C[C@@H](Oc1cc(-n2cnc3cc(-c4cnn(C)c4)ccc32)sc1C(N)=O)c1ccccc1Cl", "note": "[GSK580432]", "%Inh": 82}
{"molecule": "CCn1c(-c2nonc2N)nc2cncc(CNC3CCNCC3)c21.Cl", "note": "[SB-747651]", "%Inh": 6}
{"molecule": "CN1CCN(CCCNc2nccc(-c3c(-c4ccc(F)cc4)nn4cc(C(N)=O)ccc34)n2)CC1", "note": "[GW622475]", "%Inh": 36}
{"molecule": "Cc1ccc(C(=O)Nc2ccc(Oc3ccc4nc(NC(=O)C5CC5)cn4c3)c(F)c2)c(=O)n1-c1ccccc1", "%Inh": 9}
{"molecule": "CC(=O)Nc1ccc(-c2cc3ncnc(SCC(=O)O)c3s2)cc1", "%Inh": 15}
{"molecule": "Cn1ccc2ncnc(Oc3ccc(NC(=O)Nc4ccnc(C(F)(F)F)c4)c(Cl)c3)c21", "%Inh": 6}
{"molecule": "NC(=O)c1ccc(-c2cc3ncnc(SCC(=O)O)c3s2)cc1", "%Inh": 19}
{"molecule": "CN(c1ccc2c(c1)nc(NCc1ccc(F)cc1)n2C)c1ccnc(Nc2ccc(CS(C)(=O)=O)cc2)n1.Cl", "note": "[GW813244]", "%Inh": 17}
{"molecule": "FC(F)(F)c1cc(Br)cc(Nc2nccc(-c3cnn4ncccc34)n2)c1", "note": "[GW810578]", "%Inh": 0}
{"molecule": "Cn1ccc2ncnc(Oc3ccc(NC(=O)Nc4cccc(C(F)(F)F)c4)c(F)c3)c21", "%Inh": 23}
{"molecule": "CCCC(=O)Nc1n[nH]c2ncccc12", "note": "[SB-601436]", "%Inh": 0}
{"molecule": "CN(c1ccccc1CNc1nc(Nc2ccc3c(c2)CC(=O)N3)ncc1C(F)(F)F)S(C)(=O)=O", "%Inh": 61}
{"molecule": "COC(=O)c1cccc(NC(=O)NC2CCN(c3ccnc(Nc4cc(OC)c(OC)c(OC)c4)n3)C2)c1", "note": "(stereo not drawn) [GSK1379767]", "%Inh": 67}
{"molecule": "Cc1n[nH]c2cc(Nc3ccnc(Nc4cccc(CN5CCOCC5)c4)n3)ccc12", "note": "[GW682569]", "%Inh": 96.5}
{"molecule": "O=C(Nc1cccc(C(F)(F)F)c1)c1cccc(Oc2ccc3nccn3n2)c1", "%Inh": 15}
{"molecule": "C[C@@H]1CNc2c(sc3ccc4nc(-c5ccc(O)cc5)ccc4c23)C(=O)N1", "%Inh": 3}
{"molecule": "O=C(Nc1n[nH]c2cc(-c3ccco3)ccc12)C1CC1", "note": "[SB-737447]", "%Inh": 79}
{"molecule": "Cn1cc(-c2cccc3c(N)c(C(N)=O)nnc23)cn1", "%Inh": 60}
{"molecule": "OCCn1cc(-c2cnc3nnn(Cc4ccc5ncccc5c4)c3n2)cn1", "%Inh": 19}
{"molecule": "Cl.c1ccc(Oc2ccc(Nc3ccnc4cc(-c5ccc(CN6CCNCC6)o5)ccc34)cc2)nc1", "note": "[GW567142]", "%Inh": 0}
{"molecule": "CS(=O)c1ccc(-c2coc3ccc(-c4n[nH]c(=O)o4)cc23)cc1", "note": "(stereo not drawn)", "%Inh": 0}
{"molecule": "CS(=O)(=O)Nc1ccc(-c2ccnc3[nH]ccc23)cc1", "note": "[GSK993273]", "%Inh": 93.9}
{"molecule": "COC(=O)Nc1nc2cc(Oc3ccc(NC(=O)Nc4cc(C(F)(F)F)ccc4Cl)cc3)ccc2[nH]1.Cl", "note": "[GW697465]", "%Inh": 0}
{"molecule": "O=C(Nc1ccc(Oc2ccc3nc(NC(=O)C4CC4)cn3n2)c(F)c1)c1cccn(-c2ccccc2)c1=O", "%Inh": 31}
{"molecule": "CCNCC(Cc1ccccc1)NC(=O)c1cc(Br)c(-c2ccnc3[nH]ccc23)s1.Cl.Cl", "note": "(stereo not drawn) [GSK1383280]", "%Inh": 72}
{"molecule": "Cc1ccn2nc(-c3ccc(F)cc3)c(-c3ccncc3)c2c1.Cl", "note": "[GW457859]", "%Inh": 23}
{"molecule": "C[C@@H]1CNc2c(sc3ccc4nc(-c5ccncc5)ccc4c23)C(=O)N1", "%Inh": 5}
{"molecule": "Nc1nccc(-c2ccc3c(N)n[nH]c3c2)n1", "note": "[GSK1034945]", "%Inh": 91.2}
{"molecule": "COC(=O)c1cccc(NC(=O)NC2CCN(c3ccnc(NCc4ccc(F)cc4)n3)CC2)c1", "note": "[GSK1379860]", "%Inh": 6}
{"molecule": "CC(=O)Nc1nc2cnc(Nc3cc(NC(=O)c4cccc(CC(C)(C)C#N)c4)ccc3C)nc2s1", "%Inh": 0}
{"molecule": "O=C1NCCc2[nH]c(-c3ccncc3)cc21", "%Inh": 30}
{"molecule": "COc1cccc(CNC(=O)NC2CCN(c3ccnc(Nc4cc(OC)c(OC)c(OC)c4)n3)C2)c1", "note": "(stereo not drawn) [GSK1379765]", "%Inh": 56}
{"molecule": "NC(=O)Nc1sc(-c2ccc(F)cc2)cc1C(N)=O", "note": "[GW789449]", "%Inh": 98.5}
{"molecule": "CS(=O)(=O)c1cccc(CNc2nc(Nc3ccc4c(c3)[C@@H]3C[C@@H]4CNC3=O)ncc2C(F)(F)F)c1", "%Inh": 67}
{"molecule": "O=c1[nH]cc(-c2ccc(O)cc2)c2sc(-c3ccncc3)cc12", "note": "[GSK1033723]", "%Inh": 6}
{"molecule": "CC(C(=O)NC1CCN(c2ccnc(Nc3ccc(F)cc3)n2)C1)c1ccc(Cl)cc1", "note": "(stereo not drawn) [GSK1379713]", "%Inh": 0}
